Assay [1] can be described thus: NCI Yeast Anticancer Drug Screen. Data for the rad50 strain (AID 155).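 Further: 0% = growth of vehicle-only cultures of the same strain.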 To be noted: S. cerevisiae rad50 strain growth inhibition; at 50.0 µM; hits give high values. Put shortly:
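Compounds were tested on a yeast strain with an engineered DNA damage repair alteration; the reported value is growth inhibition normalised to vehicle treatment.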

The nature of assay [2]: NCI Yeast Anticancer Drug Screen. Data for the mec2-1 strain (AID 157). To be noted: S. cerevisiae mec2-1 strain, at 50.0 µM, hits give high values. Put shortly: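 Each compound was tested on mec2-1 yeast, a strain altered in DNA damage repair or cell cycle control. Growth inhibition is reported relative to vehicle.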
A short description of assay [3]: NCI Yeast Anticancer Drug Screen. Data for the sgs1 mgt1 strain (AID 161).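 Further: 0% = growth of cultures given vehicle only.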 The following applies: S. cerevisiae sgs1 mgt1 strain, at 50.0 µM, hits give high values. Put shortly: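 Genetically altered yeast, compound exposure, growth inhibition relative to vehicle.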
Assay [4] in a line: NCI Yeast Anticancer Drug Screen. Data for the cln2 rad14 strain (AID 165).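 Further: 0% = growth equal to vehicle treated cultures.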 To be noted: S. cerevisiae cln2 rad14 strain, at 50.0 µM, hits give high values. Put shortly: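 Test compounds were added to cln2 rad14 yeast cultures; inhibition of growth was then determined by comparison with vehicle treatment.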
The nature of assay [5]: NCI Yeast Anticancer Drug Screen. Data for the bub3 strain (AID 167). To be noted: S. cerevisiae bub3 mutant strain, at 50.0 µM, hits give high values. Summed up: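 Growth of a checkpoint-deficient yeast mutant is measured after compound exposure. Values represent inhibition relative to vehicle.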
Assay [6] can be described thus: NCI Yeast Anticancer Drug Screen. Data for the mlh1 rad18 strain (AID 175). The following applies: S. cerevisiae mlh1 rad18 strain growth inhibition; at 50.0 µM; hits give high values. Put shortly:
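Inhibition values reflect reduced growth of mutant yeast versus vehicle-treated controls following compound exposure; the mutations affect DNA damage repair.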

Compounds without any hit were thinned out: in the full panel of roughly 79,000, 15% have a hit. A number with no mark means an inactive call. The source made the active and inactive calls. No stated cut-off is given here; in the data, active means growth inhibition above about 70%; inactive means the rest.

As to `O=c1[nH]cnc2c1ncn2-c1ccc(N(CCCl)CCCl)cc1`, the growth inhibition in assay [1] was 4.3%; in assay [2], 12.7%; in assay [3], 16%; in assay [4] it was -20.5%; in assay [5], -12.2%; in assay [6], 15.2%.

Consider `Cc1ccc(OP(=O)(Oc2ccc(C)cc2)Oc2ccc(C)cc2)cc1.Cc1ccc(OP(=O)(Oc2ccc(C)cc2)Oc2ccc(C)cc2)cc1.[Cl][Ni][Cl]`, for which the growth inhibition in assay [1] was 23.5%; in assay [2], 35.8%; in assay [3], 29.4%; in assay [4], 4.2%; in assay [5], 38.4%; in assay [6], 59.3%.

`CCCCCCC(Cn1ccnc1)c1ccc(Br)cc1` (centres undefined): the growth inhibition was 98.2% (active) in assay [1]; 98.8% (active) in assay [2]; 95.8% (active) in assay [3]; 98.3% (active) in assay [4]; 99.5% (active) in assay [5]; 91.7% (active) in assay [6].

As for `CC(C)(C)C(=O)CP(=O)(O)O` (tested in a mixture with another compound), the growth inhibition in assay [1] was 24.1%; in assay [2] it was -4.45%; in assay [3], 1.5%; in assay [4] it was 14.7%; in assay [5], 10.2%; in assay [6], 15.3%.

Turning to `CCN(CC)CCn1c(=O)c2ccccc2n(CCN(CC)CC)c1=O`, the growth inhibition in assay [1] was 19.6%; in assay [2] it was 13.1%; in assay [3], 22.5%; in assay [4], 20.8%; in assay [5] it was 12.7%; in assay [6], 10.4%.

As to `CC(C)OP(=S)(Oc1ccc(Cl)cc1Cl)OC(C)C`, the growth inhibition in assay [1] was 20.9%; in assay [2], -11.7%; in assay [3] it was 31.9%; in assay [4], 8.8%; in assay [5] it was 21.2%; in assay [6] it was 8%.

With `CN1CCCC(O)(C(=O)c2ccccc2)C1` (centres undefined), the growth inhibition in assay [1] was 4.15%; in assay [2], -15.2%; in assay [3], 0.7%; in assay [4] it was -16%; in assay [5] it was -9.35%; in assay [6], 12.9%.

Consider `N/C(N=P(c1ccccc1)(c1ccccc1)c1ccccc1)=N\[N+](=O)[O-]`, for which the growth inhibition in assay [1] is 11.7%; in assay [2], 15.8%; in assay [3], 8.35%; in assay [4], 4.65%; in assay [5] it was 12.2%; in assay [6] it was -16.1%.

Consider `Cc1nccc2c1[nH]c1ccccc12`, for which the growth inhibition in assay [1] was 6.5%; in assay [2], 5.7%; in assay [3], -15.4%; in assay [4], -5.65%; in assay [5] it was 2.5%; in assay [6], 2.3%.

For the compound `CN1CCC(O)(c2ccccc2)C(c2ccccc2)C1` (centres undefined), the growth inhibition in assay [1] is 0.25%; in assay [2], 1.05%; in assay [3], -8.45%; in assay [4] it was 0.4%; in assay [5], 0.6%; in assay [6], -0.05%.

On to `CC(Cc1ccc(O)cc1)NCC(O)c1cc(O)cc(O)c1` (centres undefined), for which the growth inhibition was 9.65% in assay [1]; 13.2% in assay [2]; 6.95% in assay [3]; -8.45% in assay [4]; 16.4% in assay [5]; 6.55% in assay [6].

Regarding `[C-]#[O+].[C-]#[O+].[C-]#[O+].[C-]#[O+].[Cr].c1ccc([PH+](CC[PH+](c2ccccc2)c2ccccc2)c2ccccc2)cc1`, the growth inhibition in assay [1] is 11.7%; in assay [2], 4.85%; in assay [3] it was -0.9%; in assay [4], 15.2%; in assay [5], 0.35%; in assay [6], 20.4%.

Consider `CC(=O)C(=[N+]=[N-])C(=O)N(C)CCC#N`, for which the growth inhibition in assay [1] is -7.3%; in assay [2], 6.25%; in assay [3] it was 11.2%; in assay [4], 13.7%; in assay [5], 7.25%; in assay [6], 20.9%.

For `CCCCCC(=O)c1c(O)cc2c(c1O)C(=O)c1c(O)cc(O)cc1C2=O`, the growth inhibition in assay [1] is 10.2%; in assay [2], 2.25%; in assay [3], 6.1%; in assay [4], 10.3%; in assay [5] it was 8.35%; in assay [6], -5.7%.

Take `CCOP(=O)(CCP(=O)(OCC)OCC)OCC.C[CH2][Sn]([Cl])([Cl])[CH2]C`: the growth inhibition in assay [1] is 42.9%; in assay [2], 52.1%; in assay [3], 45.5%; in assay [4], 46%; in assay [5], 42.1%; in assay [6], 41%.

Take `OCCCN=Cc1ccccc1O.OCCCN=Cc1ccccc1O.[Cu]`: the growth inhibition in assay [1] is 38%; in assay [2], -9.5%; in assay [3] it was 22.2%; in assay [4], -32.1%; in assay [5], 0.35%; in assay [6] it was 15.6%.

Turning to `CC(Nc1c([N+](=O)[O-])ccc(C(=O)NCCN(C)C)c1[N+](=O)[O-])C(=O)Nc1ccc(N(CCCl)CCCl)cc1` (centres undefined), the growth inhibition in assay [1] was -34.6%; in assay [2] it was -9.75%; in assay [3] it was 0.75%; in assay [4], 7.35%; in assay [5], -8.05%; in assay [6] it was -7.75%.

With `O=P(Oc1ccccc1)(N1CCCC1)N1CCCC1`, the growth inhibition in assay [1] is 27.9%; in assay [2], 18.4%; in assay [3], 11.9%; in assay [4] it was 18.1%; in assay [5], 36.5%; in assay [6], 8.15%.

Consider `COCC1OC2OC3C(COC)OC(OC4C(COC)OC(OC5C(COC)OC(OC6C(COC)OC(OC7C(COC)OC(OC8C(COC)OC(OC1C(O)C2O)C(O)C8O)C(O)C7O)C(O)C6O)C(O)C5O)C(O)C4O)C(O)C3O` (centres undefined) (tested in a mixture with another compound), for which the growth inhibition in assay [1] is 13.2%; in assay [2] it was -13.6%; in assay [3], -4.6%; in assay [4], 20.1%; in assay [5], -18.8%; in assay [6], -64.7%.

Source of the values: PubChem BioAssay (NCI).
